From PubChem
Wnt bcat act: Wnt/beta-catenin pathway activators, primary screen, cell-based, plate reader, single point. Wnt/beta-catenin reporter cell assay, activator. activation, % at 9.35 µM. 300,000 compounds, 1.2% hits; in the data active means activation above about 30%, passing the limit was not always enough; inconclusive means no clear call, values can overlap the other calls;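 further: 0% = neutral control wells and 100% = positive control wells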
DAX1 inh: DAX1 (NR0B1) inhibitors on StAR promoter, primary screen, cell-based, luminescence, SF-1 (NR5A1), full-length DAX-1; inhibition, % at 6.8 µM; 370,000 compounds, 1.1% hits; HEK293T StAR-luciferase reporter, SF-1/DAX-1 repression relief;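 active means inhibition above the mean over all tested compounds plus 3 SD, cut at about 3.6% in these data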;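 further: 0% = DAX-1 cells with DMSO and 100% = cells lacking DAX-1 with DMSO; higher inhibition means more luminescence from relief of DAX-1 repression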
esBAF inh: Bmi1 luciferase reporter increase in mESCs, primary screen, esBAF inhibitor project, mouse ES cells, Bmi1 luciferase knock-in, single point | 24 h; 100% = twice the neutral-well signal | reporter increase, % at 12.5 µM | 350,000 compounds, 2% hits | AID 602393, 2012; in the data active means activation above about 40%; inconclusive means no clear call, values can overlap the other calls;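 further: 0% = median of the plate's neutral control wells and 100% = double that signal; a rise in the Bmi1 reporter signal indicates esBAF inhibition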
hgDAF-12 ag: H. glycines DAF-12 receptor agonists, primary screen, cell-based, luminescence, HEK293, GAL4 fusion, UAS-luciferase; Nuclear hormone receptor DAF-12 (Heterodera glycines), GAL4 fusion; HEK293 GAL4-hgDAF12 UAS-luciferase reporter, agonist luminescence; normalized to butyrate control; activation, % at 6.8 µM; 370,000 compounds, 1.8% hits;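 active means activation above a cutoff set at the mean of all screened compounds plus 3 SD, cut at about 10% in these data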;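 further: 0% = DMSO wells and 100% = sodium butyrate wells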
hcDAF-12 act: H. contortus DAF-12 nuclear receptor activators, primary screen, cell-based, luminescence, HEK293, lit1-tk-luc reporter; HEK293 hcDAF-12 lit1-tk-luc reporter; 0% DMSO, 100% Δ7-dafachronic acid; activation, % at 6.8 µM; 370,000 compounds, 1.4% hits;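 active means activation above the mean of all tested compounds plus 3 SD, cut at about 5.5% in these data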;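 further: 100% = response to 3 µM Δ7-dafachronic acid high control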
ssDAF-12 act: S. stercoralis DAF-12 nuclear receptor activators, primary screen, cell-based, luminescence, HEK293, GRIP1 co-expression, lit1-tk-luc; Nuclear hormone receptor DAF-12 (Strongyloides stercoralis); HEK293 ssDAF-12/GRIP1 lit1-tk-luc reporter; % of 3 µM dafachronic acid response; AID 652126, 2013; 370,000 compounds, 1% hits; activation, % at 6.8 µM;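 active means activation above the mean over all tested compounds plus 3 SD, cut at about 0.9% in these data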;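 further: 0% = DMSO-only wells and 100% = 3 µM delta7-dafachronic acid wells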
Numbers without * were called inactive; ? = inconclusive; · = not tested or not shown. Most compounds without a hit are left out; they make up all but 4.2% or so of the library.

SMILES	Wnt bcat act	DAX1 inh	esBAF inh	hgDAF-12 ag	hcDAF-12 act	ssDAF-12 act
CO[C@@H]1CN(C)C(=O)c2ccc(NC(=O)c3cccc(F)c3)cc2OC[C@H](C)N(C)C[C@H]1C	·	·	4	·	·	·
O=C(Oc1ccccc1N1CCOCC1)c1sccc1Br	45*	0	3	0	-1	0
COC(=O)[C@@H](Cc1ccccc1)NC(=O)[C@H]1O[C@@H](n2cnc3c(N)ncnc32)[C@H](O)[C@@H]1O	-1	-1	5	4	-1	-1
Nc1[nH]c(N=NC(=O)c2ccccc2O)c2ccccc12	71*	3	·	12*	2	-1
Fc1ccc(F)c(NC(=S)NCCc2ccccc2)c1	9	-1	6	-2	-2	-1
COC(=O)c1ccc(N2CCN(CC(=O)c3ccc(C)cc3)CC2)c([N+](=O)[O-])c1	2	0	7	4	6.0*	0
O=C(C1CCOCC1)N1CC[C@H]2[C@H](CO)Nc3ccc(Br)cc3[C@H]21	·	·	-5	·	·	·
CO[C@@H]1CN(C)C(=O)c2cc(NC(=O)C3CC3)ccc2OC[C@H](C)N(C(=O)c2ccccc2F)C[C@@H]1C	·	·	5	·	·	·
C[C@H](CO)N1C[C@H](C)[C@@H](CN(C)C(=O)NC2CCCCC2)OCCCC[C@H](C)Oc2ccc(NC(=O)Nc3ccc4c(c3)OCO4)cc2C1=O	·	·	10	·	·	·
O=C(NCc1cccnc1)Nc1ccccc1	3	0	2	2	1	1.0*
Cc1ccn2c(CN3CCOCC3)c(-c3ccccc3)nc2c1	18	3	21	8	1	-1
CN(C)C(=O)COc1ncnc2sc(-c3ccccc3)cc12	3	0	30	4	2	0
COc1ccc(NC(=O)N(C)C[C@@H]2Oc3ccc(NS(=O)(=O)c4ccccc4)cc3C(=O)N([C@@H](C)CO)C[C@@H]2C)cc1	·	·	-3	·	·	·
CC(C)=CC(=O)OCc1cc([N+](=O)[O-])cc2c1OCOC2	41*	3.8*	·	11*	1	1.0*
Nc1ccc2ccc(N)cc2c1	6	-2	·	-4	0	-1
Cn1cncc1C(=O)c1ccccc1	0	-1	·	0	2	1.1*
O=C(Nc1cccnc1Cl)c1noc2c1CCc1ccccc1-2	37*	2	·	4	1	0
COc1ccccc1NC(=O)N1CC[C@@H]2[C@H]1c1cc(-c3ccc(F)cc3)ccc1N(C)[C@@H]2CO	·	·	-3	·	·	·
C/C(=N\NC(=O)c1ccc(NS(=O)(=O)c2cccs2)cc1)c1ccc(Cl)cc1	-10	0	·	7	-1	-1
COc1ccccc1C1CCN(C(=O)c2cnn(-c3ccccc3)c2C)CC1	41*	-1	4	-4	-3	-1
CO[C@H]1CN(C)C(=O)c2ccc(NS(C)(=O)=O)cc2OC[C@H](C)N(C)C[C@H]1C	·	·	-3	·	·	·
NC(=O)c1sc2nc(-c3ccccc3)c3c(c2c1N)CCCC3	-1	-2	-7	-4	-2	-2
CC(=O)c1ccc(NC(=O)c2ccn(C(=O)OCC(C)C)n2)cc1	53*	2	·	7	3	-1
COc1ccc(-c2cn(CC3CCCCC3)nn2)cc1	18	1	67*	5	0	0
COc1cccc(C(=O)Nc2ccc3c(c2)OC[C@@H](C)N(C(=O)C2CCCC2)C[C@H](C)[C@@H](OC)CN(C)C3=O)c1	·	·	5	·	·	·
SMILES	Wnt bcat act	DAX1 inh	esBAF inh	hgDAF-12 ag	hcDAF-12 act	ssDAF-12 act
COc1ccc(CCNC(=O)c2cc(-c3ccc(C)c(C)c3O)n[nH]2)cc1OC	·	-1	9	-1	-3	-2
O=C(Nc1ccc2c(c1)OCCO2)C1CCC1	·	0	9	3	0	-1
N/C(=N\OC(=O)c1ccc([N+](=O)[O-])cc1Cl)c1ccccn1	0	0	-81	9	6.1*	1.1*
CCCCC[C@@H](O)c1cc2ccccc2c(=O)o1	11	1	43*	3	1	-1
COc1cccc(NC(=O)Nc2cc(C)ccc2F)c1	·	1	61*	6	0	-1
N/C(=N\OC(=O)c1ccc(Cl)cc1Cl)c1ccncc1	35*	1	·	7	1	-1
Cc1ccc(-c2ccc(SCC(=O)NC3CCCCC3)nn2)cc1	4	0	52*	6	0	0
COc1ccccc1-c1cnc2c(c1)C(=O)N([C@@H](C)CO)C[C@H](C)[C@H](CN(C)Cc1ccncc1)O2	·	·	1	·	·	·
C[C@@H]1CCCCO[C@@H](CN(C)C(=O)NC2CCCCC2)[C@@H](C)CN([C@@H](C)CO)C(=O)c2cc(NC(=O)Nc3ccccc3)ccc2O1	·	·	-2	·	·	·
Cc1ccc(COc2ccccc2C(=S)N2CCCC2)cc1	2	1	55*	8	1	-1
COCCNC(=O)C[C@H]1CC[C@@H]2[C@H](COc3ccc(NC(=O)c4cnccn4)cc3C(=O)N2C)O1	·	·	0	·	·	·
CCCC(=O)Nc1nc2ccc(OC)cc2s1	?	2	58*	9	2	-1
Cc1cccc(C(=O)Nc2nnc(SCC(=O)Nc3ccc4c(c3)oc3ccccc34)s2)c1	-2	0	·	-1	4	0
NC(=O)c1ccccc1NCC(=O)c1ccc(Cl)cc1	2	0	-8	1	2	-1
O=C(Nc1ccccc1)C1=C[C@H](c2ccc3c(c2)OCO3)C[C@H](OCCCCO)O1	10	1	48*	9	1	-1
O=C(N/C(=C/C=C/c1ccccc1)C(=O)N1CCOCC1)c1ccccc1Cl	-1	0	·	1	6.0*	1
Cc1ccc(C(=O)Nc2nnc(Cc3ccccc3)s2)cc1	2	-1	3	1	-2	-1
O=C(COc1ccccc1)n1nc(-c2ccc(Cl)cc2)nc1NCc1ccco1	·	2	66*	9	0	-1
CCOC(=O)CC(=O)CSc1nc(-c2cccnc2)ccc1C#N	-2	0	?	-2	0	-1
